Assay outcomes from PubChem.
The list is not random: actives were taken first. Their share in the collection is about 14%.
USP30 inh = human USP30 deubiquitinase inhibition; inhibition, % at 25 µM; purified USP30, Ub-rhodamine cleavage fluorescence; 47,000 tested, 5.3% active; Q70CQ3
USP28 block = inhibitors of human USP28 deubiquitinase. purified USP28, Ub-rhodamine cleavage fluorescence, 30 min. inhibition, % at 25 µM. AID 1645857. 47,000 tested, 3% active
Target sequence (Q96RU2 whole entry, looked up): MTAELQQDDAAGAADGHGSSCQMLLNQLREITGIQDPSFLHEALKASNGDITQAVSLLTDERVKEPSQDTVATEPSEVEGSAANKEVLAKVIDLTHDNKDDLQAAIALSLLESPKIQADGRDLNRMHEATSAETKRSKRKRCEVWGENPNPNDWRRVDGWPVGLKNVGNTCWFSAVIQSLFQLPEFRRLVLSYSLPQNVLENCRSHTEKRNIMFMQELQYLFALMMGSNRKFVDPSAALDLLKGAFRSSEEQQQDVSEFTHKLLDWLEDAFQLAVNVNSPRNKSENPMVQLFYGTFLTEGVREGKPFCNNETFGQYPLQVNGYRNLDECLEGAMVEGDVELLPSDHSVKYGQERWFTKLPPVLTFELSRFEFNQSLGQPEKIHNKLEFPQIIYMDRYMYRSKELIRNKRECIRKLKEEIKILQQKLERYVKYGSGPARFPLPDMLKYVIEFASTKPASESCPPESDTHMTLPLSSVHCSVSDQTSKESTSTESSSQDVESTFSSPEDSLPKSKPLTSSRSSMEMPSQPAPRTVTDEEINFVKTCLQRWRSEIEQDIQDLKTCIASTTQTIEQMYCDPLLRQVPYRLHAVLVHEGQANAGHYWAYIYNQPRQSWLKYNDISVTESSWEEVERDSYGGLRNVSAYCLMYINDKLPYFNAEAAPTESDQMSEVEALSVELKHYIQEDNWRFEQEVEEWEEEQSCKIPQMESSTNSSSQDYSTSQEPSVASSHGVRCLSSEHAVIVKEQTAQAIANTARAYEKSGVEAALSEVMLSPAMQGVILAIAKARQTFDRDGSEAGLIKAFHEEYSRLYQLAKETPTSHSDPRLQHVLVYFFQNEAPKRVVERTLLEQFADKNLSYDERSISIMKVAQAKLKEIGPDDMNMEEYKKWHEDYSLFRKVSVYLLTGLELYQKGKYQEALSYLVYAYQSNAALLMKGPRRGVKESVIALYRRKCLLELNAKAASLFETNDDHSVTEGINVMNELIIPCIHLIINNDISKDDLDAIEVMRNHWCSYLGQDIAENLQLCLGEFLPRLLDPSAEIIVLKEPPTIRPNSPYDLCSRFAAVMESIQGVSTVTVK
USP8 block = human USP8 deubiquitinase inhibition; P40818; purified USP8, Ub-rhodamine cleavage fluorescence, 30 min; inhibition, % at 20 µM; 47,000 tested, 4.2% active
USP17 inh = blocks human USP17 ubiquitin-rhodamine cleavage | A8MUK1 | purified USP17, Ub-rhodamine cleavage fluorescence, 3 h | inhibition, % at 50 µM | 47,000 tested, 6.5% active | AID 1645855
* hit, by the source's call. Rule as the data show it: active = inhibition above about 30%; inactive = the rest.

O=S(=O)(c1cccc(F)c1)N1CCCN(c2nc3cccnc3s2)CC1 was read as USP30 inh -22.1, USP28 block -0.3, USP8 block -2.3 and USP17 inh -5.9.
`O=C(c1cc2c(s1)CN(C1CCCC1)C2)N1CCCN(c2ncccn2)CC1` gave USP30 inh -48.6, USP28 block -1.5, USP8 block 83.8* and USP17 inh 21.0.
`COc1cccc(S(=O)(=O)N2CC[C@@H]3[C@H]2C(=O)N(C)[C@@H](C)C(=O)N3C)c1` gave USP30 inh 18.8, USP28 block 12.7, USP8 block 31.7* and USP17 inh 13.9.
`Cc1ccc(C)c(CN2C(=O)c3ccccc3S(=O)c3ccc(C(=O)NCCc4ccccc4)cc32)c1` (stereo not given) gave USP30 inh 37.9*, USP28 block 26.6, USP8 block 18.8 and USP17 inh 8.7.
`O=C(Nc1ccc2c(c1)nc1n2CCCCC1)C1c2ccccc2Oc2ccccc21` gave USP30 inh 8.3, USP28 block 18.1, USP8 block 6.4 and USP17 inh 48.2*.
`COc1ccc(C(=O)Cn2nc(-c3ccco3)c(-c3cc(C)no3)cc2=O)cc1` gave USP30 inh -4.5, USP28 block 25.3, USP8 block 23.6 and USP17 inh 46.8*.
`Cn1cc(-c2ccccc2)cc1C(=O)NCCN1CCCC1` gave USP30 inh -7.2, USP28 block -4.3, USP8 block 10.3 and USP17 inh -0.4.
For COc1cc(NC(=O)Cn2cc(C(=O)c3ccccc3)c(=O)c3cc(Cl)ccc32)cc(OC)c1 the results were USP30 inh -22.9, USP28 block -0.2, USP8 block 97.0* and USP17 inh 0.1.
For COc1ccc(S(=O)O)c(OC)c1C the results were USP30 inh -24.7, USP28 block -3.7, USP8 block -19.3 and USP17 inh -11.3.
`CC(NC(=O)C1CCN(S(C)(=O)=O)c2ccccc2O1)c1ccccc1` (stereo not given) gave USP30 inh 32.6*, USP28 block 9.9, USP8 block 16.6 and USP17 inh 11.6.
Screening Cc1cccc(C(=O)Nc2nnc(Cc3cn(C)c4ccccc34)s2)c1 returned USP30 inh -61.9, USP28 block 8.6, USP8 block 33.5* and USP17 inh 27.4.
Screening COc1cccc(NC(=O)CCc2nnc3n(CCCOC(C)C)c(=O)c4ccccc4n23)c1 returned USP30 inh 89.3*, USP28 block 69.9*, USP8 block 80.6* and USP17 inh 68.7*.
Screening CC(c1ccccc1)N1CC(O)=C(c2nc3ccccc3s2)C1=N (stereo not given) returned USP30 inh 1.4, USP28 block 2.1, USP8 block 89.6* and USP17 inh 8.7.
N#Cc1ccccc1Sc1ccccc1C(=O)Nc1ccc2c(c1)OCCO2 was read as USP30 inh 14.0, USP28 block 1.7, USP8 block 0.4 and USP17 inh 5.7.
For O=C(O)C1CCC1C(=O)N1CCN(c2ccc(C(F)(F)F)cn2)CC1 (stereo not given) the results were USP30 inh 3.0, USP28 block 8.0, USP8 block 12.1 and USP17 inh 11.3.
Screening CCCC(=O)NCc1nnc2c(C(F)(F)F)cc(Cl)cn12 returned USP30 inh 25.6, USP28 block 16.4, USP8 block 17.9 and USP17 inh 9.6.
CCOC(=O)c1cc2c(ccn2C)n1CC(=O)N1CC(C)CC(C)C1 (stereo not given) was read as USP30 inh inactive, USP28 block -138.9, USP8 block 17.4 and USP17 inh -126.7.
Screening C[C@@H](NC(=O)c1ccc2c(c1)OCCO2)c1nc2cc(-c3ccccc3F)ncn2n1 returned USP30 inh 77.8*, USP28 block 47.0*, USP8 block -6.2 and USP17 inh 65.9*.
Screening Cc1cc(C)c(NC(=O)Cn2c(=O)n(Cc3ccccc3)c(=O)c3nn(C)cc32)c(C)c1 returned USP30 inh 85.3*, USP28 block 63.8*, USP8 block 41.4* and USP17 inh 67.7*.
`Cc1cc(OCC(=O)Nc2c(C)cccc2C)nc(N2CCCCCC2)n1` gave USP30 inh 9.1, USP28 block 5.2, USP8 block 1.8 and USP17 inh 30.1*.
Screening CCn1c(Cn2cccn2)nc2cc(NC(=O)C(C)C)ccc21 returned USP30 inh -8.5, USP28 block -0.9, USP8 block -1.5 and USP17 inh -7.3.
COc1ccc(-c2cc(C)no2)cc1S(=O)(=O)Nc1ccc(-c2ccno2)cc1 was read as USP30 inh 28.5, USP28 block 1.6, USP8 block 58.7* and USP17 inh 9.7.
For Cc1nnc2c(SCc3ccccc3)nc3ccccc3n12 the results were USP30 inh 4.6, USP28 block -18.5, USP8 block 1.5 and USP17 inh 10.1.
`CCOC(=O)c1cc2c(ccn2C)n1CC(=O)N(Cc1ccccc1)c1ccccc1` gave USP30 inh -197.6, USP28 block -36.4, USP8 block 55.3* and USP17 inh 29.3.
For N#Cc1ccc(OCC(=O)Nc2cc(S(=O)(=O)N3CCCCC3)ccc2Cl)cc1 the results were USP30 inh 4.7, USP28 block 0.2, USP8 block 7.0 and USP17 inh -3.1.
COc1cc2c(cc1OC)C(COc1ccccc1OC)N(C(=O)c1ccc3ccccc3c1)CC2 (stereo not given) was read as USP30 inh -31.2, USP28 block 3.8, USP8 block 87.7* and USP17 inh 51.8*.
`Cc1ccc2[nH]c(=O)c(CN(CC3COCCO3)C(=O)Nc3ccccc3F)cc2c1` (stereo not given) gave USP30 inh 37.5*, USP28 block 7.4, USP8 block 18.4 and USP17 inh 13.2.
O=C(NCC1CC1)[C@H]1CC[C@@H]2[C@@H](CCN2c2ncc(F)cn2)O1 was read as USP30 inh -372.6, USP28 block -95.5, USP8 block -227.8 and USP17 inh -130.8.
`NC(=O)COc1ccc(NC(=O)c2cccc(-n3cnnc3)n2)cc1` gave USP30 inh -13.6, USP28 block 1.5, USP8 block 3.8 and USP17 inh 10.3.
`Cc1ccc2sc(N3CCN(C(=O)c4ccn(C)n4)CC3)nc2c1C` gave USP30 inh -6.0, USP28 block -19.3, USP8 block 0.1 and USP17 inh -4.6.
For CCc1cc(C(=O)Nc2c(C)nn(Cc3ccc(F)cc3)c2C)no1 the results were USP30 inh 13.8, USP28 block 5.5, USP8 block 3.2 and USP17 inh 7.1.
Screening COc1ccc(C2CC(=O)C3=C(C2)Nc2ccccc2N(C(=O)c2ccccc2)C3c2ccc(C(C)(C)C)cc2)cc1 (stereo not given) returned USP30 inh -0.2, USP28 block 4.5, USP8 block 7.1 and USP17 inh -3.0.
Screening Cc1noc(-c2cc(=O)n(CC(=O)Nc3ccccc3)c3ccccc23)n1 returned USP8 block -0.5 and USP17 inh 41.8*.
Screening Cc1c(C(=O)N=CN(C)C)sc(C#N)c1-c1ccccc1 returned USP30 inh 32.0*, USP28 block 7.3, USP8 block 1.3 and USP17 inh 17.8.
`CN(C)c1ccc(NC(=O)c2ccc(Cn3cc([N+](=O)[O-])cn3)cc2)cc1` gave USP30 inh -54.9, USP28 block 27.9, USP8 block 45.7* and USP17 inh 29.5.
